Only some compounds are listed: those with a hit (about 12% of all), similar ones and a draw of the others.
FMDV antiviral = High Throughput Screening for Foot and Mouth Disease Virus Antivirals; FMDV antiviral cell-based qHTS; Potency, µM (titrated, usually from 57.9 µM), inactives show top-dose activity change, negative = inhibition, most hits filed as inhibitors; 410,000 tested, 1.2% active; calls by dose curve; tested in HEK293T cells; further: read-out not given here; potency means the concentration at half of the fitted maximal effect; on the % scale 0 is the no-effect control and ±100 the full control effect; nearly all actives have a fitted effect of over 45% in size
Shiga inhibitor = A qHTS for Small Molecule Inhibitors of Shiga Toxin. Vero cells, Shiga toxin protein synthesis inhibition reporter. inhibition, % at 38.7 µM. 290,000 tested, 9.2% active; in the data active means inhibition mostly above about 28%, no sharp cut-off; inactive means mostly below about 43%; further: 0% is about no effect
Sm TGR inh = qHTS Assay for the Inhibitors of Schistosoma Mansoni Peroxiredoxins; Schistosoma mansoni thioredoxin glutathione reductase (TGR), Q962Y6; purified TGR, DTNB reduction, TNB absorbance 405 nm; 360,000 tested, 3% active; Potency, µM (top dose mostly 114 µM), for the others: at the highest dose activity change, negative = inhibition, hits mostly inhibitors; active means well fitted inhibition curve with a large enough effect; inconclusive means small, poorly fitted or top-dose-only effect; inactive means no such curve, though single readings can be large or run the other way; further: potency means the concentration at half of the fitted maximal effect; on the % scale 0 is the no-effect control and ±100 the full control effect; nearly all actives have a fitted effect of over 60% in size
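TGR 20 nM + NADPH 100 uM (dispensed conc.), cpd preinc 15 min RT; start with NADPH (500 uM addition) then DTNB (15 mM addition). Kinetic TNB absorbance, 405 nm filter. Four-parameter Hill fit across titration.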
Cycloheximide cs = Cycloheximide Counterscreen for Small Molecule Inhibitors of Shiga Toxin. cell reporter, cycloheximide protein synthesis inhibition counterscreen. max response, %. 300,000 tested, 12% active. AID 2314, 2010; in the data active means max response mostly above about 13%, no sharp cut-off; inactive means mostly below about 14%; further: read at 38.3 µM for the half of the compounds with a filed dose; 0% is about no effect
* hit, by the source's call.

Results for COC(=O)c1ccccc1NC(=O)CSc1nccn1C ?
FMDV antiviral: 11%; Shiga inhibitor: -14; Sm TGR inh: 3%; Cycloheximide cs: 14

How did COc1ccc(/C=N/NC(=S)Nc2cccc(C(=O)O)c2)cc1 do in these assays?
FMDV antiviral: -1%; Shiga inhibitor: 156*; Sm TGR inh: -32%; Cycloheximide cs: 41*

How did O=C(CCSc1nc(-c2ccco2)cc(C(F)(F)F)n1)NCc1cccs1 do in these assays?
FMDV antiviral: -9%; Shiga inhibitor: -5; Sm TGR inh: -1%; Cycloheximide cs: -1

How did Cc1cccc(C)c1NC(=O)Cn1c(=O)n(Cc2ccccc2)c(=O)c2c(C)c(C(=O)N(C)C)sc21 do in these assays?
FMDV antiviral: -2%; Sm TGR inh: -7%

Results for CCOC(=O)c1c(NC(=O)CSc2nc3c(c(=O)n(C)c(=O)n3C)n2C(C)C)sc(C)c1C ?
Shiga inhibitor: -5; Sm TGR inh: 4%; Cycloheximide cs: -6

What do the screens show for `COc1ccccc1N(Cc1ccccc1)S(=O)(=O)c1cccc(C(=O)Nc2cc(C)ccn2)c1`?
FMDV antiviral: inconclusive; Shiga inhibitor: 58*; Sm TGR inh: 1%; Cycloheximide cs: 43*

How did NC(=S)NN=C1c2cc(OCCN3CCOCC3)ccc2-c2ccc(OCCN3CCOCC3)cc21 do in these assays?
FMDV antiviral: 18µM*; Shiga inhibitor: -13; Sm TGR inh: -2%; Cycloheximide cs: 0

How did CCC(=O)NC1=C(Nc2ccc(N)cc2)C(=O)c2ccccc2C1=O do in these assays?
FMDV antiviral: 2%; Shiga inhibitor: 96*; Sm TGR inh: 4%; Cycloheximide cs: 27*

What do the screens show for `COc1ccc(C[C@H]2CN3C(=NC[C@@H]3C(C)C)N2CCNC(=O)CCC2CCCCC2)cc1`?
FMDV antiviral: -15%; Shiga inhibitor: -13; Sm TGR inh: -2%; Cycloheximide cs: -1

How did O=C1OC(c2ccccc2)=C/C1=C\N1CCOCC1 do in these assays?
FMDV antiviral: 33%; Shiga inhibitor: -4; Sm TGR inh: 20µM*; Cycloheximide cs: 7

Results for COc1ccc(C(=O)C2CCCN(C3Cc4ccccc4C3)C2)c(OC)c1 (configuration not stated) ?
FMDV antiviral: -18%; Shiga inhibitor: 74*; Sm TGR inh: 11%; Cycloheximide cs: 24*

How did Nc1nc(Cl)cc(N2CCC(c3cc(-c4ccc(Cl)cc4)n[nH]3)CC2)n1 do in these assays?
FMDV antiviral: 16µM*; Shiga inhibitor: -14; Sm TGR inh: -24%; Cycloheximide cs: -1

How did FC(F)(F)c1cccc(-c2nc(-c3ccncc3)no2)c1 do in these assays?
FMDV antiviral: 60%; Shiga inhibitor: 29; Sm TGR inh: 0%; Cycloheximide cs: 1

Results for COc1cc(-c2nc(Cn3nnc(C(=O)Nc4ccccc4C)c3C)c(C)o2)cc(OC)c1OC ?
FMDV antiviral: inconclusive; Sm TGR inh: 5%

What do the screens show for `CCOC(=O)C1CCN(c2ccc(Cl)nn2)CC1`?
FMDV antiviral: -13%; Shiga inhibitor: 21; Sm TGR inh: 12%; Cycloheximide cs: 11

Results for Cc1ccc(C(=O)Nc2nc(C)c(C)s2)o1 ?
FMDV antiviral: -4%; Shiga inhibitor: 62*; Sm TGR inh: -6%; Cycloheximide cs: 35*

What do the screens show for `O=S(=O)(c1cccc(-c2csc(-c3ccccc3)n2)c1)N1CCOCC1`?
FMDV antiviral: 1%; Shiga inhibitor: 40; Sm TGR inh: 5%; Cycloheximide cs: 31

Results for CCc1ccccc1NC(=O)c1cnc(N2CCCCC2)c2ccccc12 ?
FMDV antiviral: 0%; Sm TGR inh: 5%

What do the screens show for `Cc1ccc(C(=O)c2oc3ccccc3c2NC(=O)Cc2coc3c(C)c(C)ccc23)cc1`?
FMDV antiviral: 11%; Sm TGR inh: -2%

What do the screens show for `O=C1NC(=O)N(Cc2ccco2)C(=O)/C1=C\c1cccn1CCOc1ccc(Cl)cc1`?
FMDV antiviral: 35µM*; Shiga inhibitor: -11; Sm TGR inh: inconclusive; Cycloheximide cs: -4

What do the screens show for `O=C(/C=C\Nc1ccc2c(c1)OCO2)c1ccccn1`?
FMDV antiviral: 2µM*; Shiga inhibitor: -22; Sm TGR inh: 2%; Cycloheximide cs: -4

What do the screens show for `CS(=O)(=O)NCCSCc1ccco1`?
Shiga inhibitor: 32; Sm TGR inh: 20µM*; Cycloheximide cs: -5
